The test system of the test is TYKNU. As to the kind of experiment: fractional viability relative to vehicle; TYKNU is a high-grade serous ovarian cancer line; higher = less growth inhibition. Particulars: 72 h, genotype: OPA1 knockout (sgOPA1 #2). The gist of the method: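 Drug treatment lasted 72 h, with cells grown at 37 °C in 5% CO2 in RPMI 1640 supplemented with 10% FBS. Beforehand, TYKNU control cells or their lentiCRISPRv2 knockout derivatives had been seeded at 500 cells per well into drug-stamped 384-well plates carrying a ~2100-compound library at 2 or 10 μM, in duplicate. Viability came from Cell Titer Glo luminescence, with averaged duplicate treatment wells normalised to duplicate control wells in the same plate position.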

Structures can show the parent of a compound that is named as a salt. The full ranking holds about 2,000 compounds; the median of “fractional viability relative to vehicle” is about 0.92, and the lowest 2% start at about 0.11. The full list was thinned out, with the lowest values kept by preference.

As for `CN1CCN(c2ccc3nc(-c4c(N)c5c(F)cccc5[nH]c4=O)[nH]c3c2)CC1` [Dovitinib (TKI-258, CHIR-258)], the fractional viability was found to be 0.815 (2uM) and 0.25 (10uM).

`O=C(NNc1nc2cc(F)ccc2n2cccc12)c1cnccn1` showed a fractional viability (2uM) of 0.576 and a fractional viability (10uM) of 0.643.

Compound `CC(=O)O/N=C1\C(=O)N(Cc2cc(Cl)ccc2Cl)c2ccc(Cl)cc21` yielded a fractional viability (2uM) of 1.06 and a fractional viability (10uM) of 0.985.

`Clc1ccc(C2(c3ccc(-c4cn[nH]c4)cc3)CCNCC2)cc1` had a fractional viability (2uM) of 1.03 and a fractional viability (10uM) of 0.554.

On to `Cc1cccc(-c2[nH]c(C(C)(C)C)nc2-c2ccc3c(c2)OCO3)n1`, for which the fractional viability stood at 1.2 (2uM) and 0.682 (10uM).

With `COc1ccc(C2=N[C@@H](c3ccc(Cl)cc3)[C@@H](c3ccc(Cl)cc3)N2C(=O)N2CCNC(=O)C2)c(OC(C)C)c1` [Nutlin-3a], the fractional viability runs as follows: (2uM) 0.481; (10uM) 0.367.

Consider `CCCCCOc1ccc(-c2ccc(-c3ccc(C(=O)N[C@H]4C[C@@H](O)[C@@H](O)NC(=O)[C@@H]5[C@@H](O)[C@@H](C)CN5C(=O)[C@H]([C@@H](C)O)NC(=O)[C@H]([C@H](O)[C@@H](O)c5ccc(O)cc5)NC(=O)[C@@H]5C[C@@H](O)CN5C(=O)[C@H]([C@@H](C)O)NC4=O)cc3)cc2)cc1`, for which the fractional viability stood at 1.02 (2uM) and 0.857 (10uM).

As for `O=C(c1cc(Cc2n[nH]c(=O)c3ccccc23)ccc1F)N1CCN(C(=O)C2CC2)CC1`, the fractional viability runs as follows: (2uM) 1.03; (10uM) 0.936.

Take `CC[C@@H]([C@H](C)O)n1ncn(-c2ccc(N3CCN(c4ccc(OC[C@@H]5CO[C@@](Cn6cncn6)(c6ccc(F)cc6F)C5)cc4)CC3)cc2)c1=O` [Posaconazole]: the fractional viability by setting is: (2uM) 1.18; (10uM) 0.872.

As for `C=CC(=O)Nc1cc(Nc2nccc(-c3cn(C)c4ccccc34)n2)c(OC)cc1N(C)CCN(C)C`, the fractional viability runs as follows: (2uM) 0.766; (10uM) 0.0725.

The compound `O=C1O[C@H]([C@@H](O)CO)C([O-])=C1O.[Na+]` [Sodium ascorbate] registered a fractional viability (2uM) of 1.02 and a fractional viability (10uM) of 0.95.

In the case of `COc1cc(N2CCC(N)CC2)ccc1Nc1ncc(Cl)c(-c2c[nH]c3ccccc23)n1`, the fractional viability stood at 0.672 (2uM) and 0.177 (10uM).

Take `Cn1cc(-c2cnn3c(N)c(Br)c([C@@H]4CCCNC4)nc23)cn1`: the fractional viability was 0.571 (2uM) and 0.814 (10uM).

For `CN1CCN(c2ccc3nc(-c4c(N)c5c(F)cccc5[nH]c4=O)[nH]c3c2)CC1` [Dovitinib (TKI258) Lactate], the fractional viability by setting is: (2uM) 0.815; (10uM) 0.0801.

In the case of `Cc1cc(C)nc(NS(=O)(=O)c2ccc(NC(=S)NC(=O)COc3ccc(Br)cc3Cl)cc2)n1`, the fractional viability by setting is: (2uM) 0.956; (10uM) 0.803.

Regarding `CC(=O)Nc1ccc(C(=O)Nc2ccccc2N)cc1` [CI994 (Tacedinaline)], the fractional viability is, setting by setting: (2uM) 0.755; (10uM) 0.434.

With `c1nc2c(NC3CCCCC3)nc(Nc3ccc(N4CCOCC4)cc3)nc2[nH]1` [Reversine], the fractional viability is, setting by setting: (2uM) 0.571; (10uM) 0.342.

In the case of `CCO[C@@H]1OC(=O)C[C@@H]1NC(=O)[C@@H]1CCCN1C(=O)[C@@H](NC(=O)c1ccc(N)c(Cl)c1)C(C)(C)C`, the fractional viability was determined as 0.969 (2uM) and 0.919 (10uM).

For `COc1cc2ncnc(Sc3nnc(C)s3)c2cc1OC`, the fractional viability reads like this: (2uM) 0.789; (10uM) 0.16.

As for `CN1CCN(c2ccc(C(=O)Nc3n[nH]c4ccc(Cc5cc(F)cc(F)c5)cc34)c(NC3CCOCC3)c2)CC1` [Entrectinib (RXDX-101)], the fractional viability (2uM) turned out to be 0.712 and the fractional viability (10uM) turned out to be 0.113.

Consider `COC[C@H](NC(=O)c1cnc(C)s1)C(=O)N[C@@H](COC)C(=O)N[C@@H](Cc1ccccc1)C(=O)[C@@]1(C)CO1` [Oprozomib (ONX 0912)], for which the fractional viability (2uM) was determined as 0.153 and the fractional viability (10uM) is 0.136.

Turning to `Cn1nnc(-c2ccc3c(c2)[nH]c2nc(Cc4ccccc4)nc(NC4CCC(N)CC4)c23)n1` (stereo not drawn), the fractional viability is 1.01 (2uM) and 0.765 (10uM).

For `Clc1ccc(NN=C(c2ccccc2)c2ccccn2)nc1`, the fractional viability (2uM) came to 0.229 and the fractional viability (10uM) is 0.0582.

Regarding `CO[C@@H](C(=O)N1Cc2[nH]nc(NC(=O)c3ccc(N4CCN(C)CC4)cc3)c2C1)c1ccccc1`, the fractional viability came out at 0.964 (2uM) and 0.815 (10uM).

For the compound `O=C1NC(=O)/C(=C/c2ccc(-c3ccc(F)cc3O)o2)S1`, the fractional viability is, setting by setting: (2uM) 0.814; (10uM) 0.742.

Take `CNS(=O)(=O)Nc1nccc(Cc2c(C)c3ccc(Oc4ncccn4)cc3oc2=O)c1F`: the fractional viability was found to be 0.508 (2uM) and 0.376 (10uM).

With `CCNC(=O)C#Cc1ccc2c(C(=Nc3ccc(CN(C)C)cc3)c3ccccc3)c(O)[nH]c2c1`, the fractional viability was 0.276 (2uM) and 0.0913 (10uM).

For the compound `Oc1ccc(-c2nc(-c3ccc(F)cc3)c(-c3ccncc3)[nH]2)cc1`, the fractional viability was found to be 1.48 (2uM) and 1.09 (10uM).

Regarding `CC1(C)CC(=O)c2c(C(F)(F)F)nn(-c3ccc(C(N)=O)c(N[C@H]4CC[C@H](O)CC4)c3)c2C1`, the fractional viability runs as follows: (2uM) 0.668; (10uM) 0.574.

On to `CCCc1cc2c(N3CCN(C4=NCC(C)(C)S4)CC3)ncnc2s1` [MI-2 (Menin-MLL Inhibitor)], for which the fractional viability came to 0.828 (2uM) and 0.711 (10uM).

As for `C=CC(=O)Nc1ccc2ncnc(Nc3cccc(Br)c3)c2c1`, the fractional viability turned out to be 0.982 (2uM) and 0.588 (10uM).

On to `O=[N+]([O-])c1cn2c(n1)OC[C@@H](OCc1ccc(OC(F)(F)F)cc1)C2`, for which the fractional viability is, setting by setting: (2uM) 1.15; (10uM) 1.66.

In the case of `COc1ccc([C@@H]2CC(=O)c3c(O)cc(O[C@@H]4O[C@H](CO)[C@@H](O)[C@H](O)[C@H]4O[C@@H]4O[C@@H](C)[C@H](O)[C@@H](O)[C@H]4O)cc3O2)cc1O` [Neohesperidin], the fractional viability by setting is: (2uM) 1.11; (10uM) 0.888.

For the compound `CN(C)CCNC(=O)c1cccn2c(=O)c3cc4ccccc4cc3nc12`, the fractional viability is 0.61 (2uM) and 0.294 (10uM).

On to `COc1cccc(-n2c(=O)[nH]c3cc(Cl)n(-c4ccc(-c5cccc(OC)c5O)cc4)c3c2=O)c1`, for which the fractional viability by setting is: (2uM) 0.827; (10uM) 0.807.

For the compound `CCc1cccc(CC)c1NC(=O)N1Cc2[nH]nc(NC(=O)c3ccc(N4CCN(C)CC4)cc3)c2C1`, the fractional viability by setting is: (2uM) 1.02; (10uM) 0.885.

With `C=CC(=O)Nc1ccc2ncnc(Nc3ccc(OCc4cccc(F)c4)c(Cl)c3)c2c1`, the fractional viability is, setting by setting: (2uM) 0.742; (10uM) 0.0667.

As to `OCCn1cc(-c2cnc3nnn(Cc4ccc5ncccc5c4)c3n2)cn1`, the fractional viability reads like this: (2uM) 1.09; (10uM) 1.14.

`[I-].[K+]` [Potassium Iodide]: the fractional viability is, setting by setting: (2uM) 1.07; (10uM) 0.971.

`COc1ccc(C2=N[C@@H](c3ccc(Cl)cc3)[C@@H](c3ccc(Cl)cc3)N2C(=O)N2CCNC(=O)C2)c(OC(C)C)c1` [Nutlin-3]: the fractional viability by setting is: (2uM) 0.858; (10uM) 0.623.

In the case of `NC(=O)c1nc(F)cnc1O` [Favipiravir (T-705)], the fractional viability is, setting by setting: (2uM) 0.744; (10uM) 0.765.

Take `CNc1cccc(CCOc2ccc3c(c2)CN(CC(F)(F)F)C(=O)[C@H](CC(=O)O)C3)n1`: the fractional viability (2uM) worked out at 0.781 and the fractional viability (10uM) was found to be 0.671.

In turn, `CCCCc1oc2ccc(NS(C)(=O)=O)cc2c1C(=O)c1ccc(OCCCN(CCCC)CCCC)cc1` [Dronedarone HCl] yielded a fractional viability (2uM) of 0.835 and a fractional viability (10uM) of 0.106.

Take `O=C(NC1CCN(CCCCC2(C(=O)NCC(F)(F)F)c3ccccc3-c3ccccc32)CC1)c1ccccc1-c1ccc(C(F)(F)F)cc1` [Lomitapide Mesylate]: the fractional viability was found to be 0.887 (2uM) and 0.0779 (10uM).

Take `CN(NC(=O)CC(=O)NN(C)C(=S)c1ccccc1)C(=S)c1ccccc1` [Elesclomol (STA-4783)]: the fractional viability reads like this: (2uM) 0.0864; (10uM) 0.107.

For `NS(=O)(=O)NCCNc1nonc1/C(=N/O)Nc1ccc(F)c(Br)c1`, the fractional viability is, setting by setting: (2uM) 0.817; (10uM) 0.783.

As for `CCN1CCN(Cc2ccc(C(=O)Nc3ccc(C)c(Oc4ccc5c(c4)CC(=O)N5)c3)cc2C(F)(F)F)CC1`, the fractional viability reads like this: (2uM) 0.782; (10uM) 0.462.

For the compound `CC(C)(Cc1ccc2ccccc2c1)NC[C@@H](O)COc1cccc(Cl)c1C#N`, the fractional viability runs as follows: (2uM) 1.06; (10uM) 0.0653.

For the compound `O=C(O)c1ccccc1` [Benzoic Acid], the fractional viability (2uM) worked out at 0.885 and the fractional viability (10uM) was 0.957.

The values are drawn from the supplement of paper PMC5919970.
